Reference: PubChem BioAssay (Tox21)
Active and inactive are the calls of the source. Unless noted, calls come from the whole dose curve; as a rule, active = well fitted curve in the direction sought with a large enough effect in the repeat runs; inconclusive = weak or mixed curves; inactive = no such curve, though single readings can be large; an effect the other way counts as inactive or inconclusive.

Experiments:
[1] = system: thyroid hormone receptor (rat, GH3 cells); test: qHTS assay to identify small molecule agonists of the thyroid receptor (TR) signaling pathway (AID 743066; calls by dose curve)
[2] = qHTS assay to identify small molecule antagonists of the estrogen receptor alpha (ER-alpha) signaling pathway - cell viability counter screen (AID 743074; calls by dose curve;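 note: HEK293 cells carrying ER-alpha-UAS-bla reporter stimulated with 17beta-estradiol; nearly all actives have a fitted effect of over 45% in size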)
[3] = biological target: Estrogen receptor (Homo sapiens) (UniProt P03372); test: qHTS assay to identify small molecule agonists of the estrogen receptor alpha (ER-alpha) signaling pathway (AID 743075; calls by dose curve;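 note: HEK293 GripTite cells with ER-alpha and UAS-driven beta-lactamase reporter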; note: potency is the fitted concentration of half-maximal effect)
Chain of Estrogen receptor (Homo sapiens) (P03372 whole entry, looked up): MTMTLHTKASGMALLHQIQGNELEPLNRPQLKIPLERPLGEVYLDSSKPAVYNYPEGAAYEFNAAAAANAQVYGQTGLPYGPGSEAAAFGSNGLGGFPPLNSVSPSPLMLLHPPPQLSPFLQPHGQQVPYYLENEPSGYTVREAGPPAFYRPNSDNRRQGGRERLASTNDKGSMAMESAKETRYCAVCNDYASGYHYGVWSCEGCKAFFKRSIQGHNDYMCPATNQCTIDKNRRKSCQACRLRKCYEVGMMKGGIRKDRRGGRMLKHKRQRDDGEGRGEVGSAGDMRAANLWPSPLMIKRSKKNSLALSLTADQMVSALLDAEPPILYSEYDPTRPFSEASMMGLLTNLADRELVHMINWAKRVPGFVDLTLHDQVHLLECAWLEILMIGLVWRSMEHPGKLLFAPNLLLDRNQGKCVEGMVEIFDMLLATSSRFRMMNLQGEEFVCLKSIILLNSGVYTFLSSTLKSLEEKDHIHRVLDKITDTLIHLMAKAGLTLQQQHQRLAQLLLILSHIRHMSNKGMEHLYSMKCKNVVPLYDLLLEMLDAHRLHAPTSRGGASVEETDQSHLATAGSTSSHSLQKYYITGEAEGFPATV

[4] = biological target: Estrogen receptor (Homo sapiens) (UniProt P03372); test: qHTS assay to identify small molecule agonists of the estrogen receptor alpha (ER-alpha) signaling pathway using the BG1 cell line (AID 743079); settings: BG1Luc4E2 cells, ERE-luciferase agonist, 22 h; activation: at 70.3 µM (top of the series); note: nearly all actives have a fitted effect of over 20% in size; note: potency is the fitted concentration of half-maximal effect
[5] = qHTS assay to identify small molecule antagonists of the estrogen receptor alpha (ER-alpha) signaling pathway using the BG1 cell line (AID 743080; calls by dose curve;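 note: BG1 cells stimulated with 17beta-estradiol alongside compound; nearly all actives have a fitted effect of over 25% in size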; note: potency is the fitted concentration of half-maximal effect)
Method in brief: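 Readout is ONE-Glo luminescence, taken 30 min at room temperature after reagent addition, preceded by a CellTiter-Fluor viability read; BG1-Luc-4E2 cells had received compound and 17beta-estradiol for 21.5 h at 37 C.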

Aromatase (Homo sapiens) = Aromatase (Homo sapiens) (UniProt P11511); test: qHTS assay to identify aromatase inhibitors (AID 743083); note: nearly all actives have a fitted effect of over 55% in size; note: potency is the fitted concentration of half-maximal effect
Chain of Aromatase (Homo sapiens) (P11511 whole entry, looked up): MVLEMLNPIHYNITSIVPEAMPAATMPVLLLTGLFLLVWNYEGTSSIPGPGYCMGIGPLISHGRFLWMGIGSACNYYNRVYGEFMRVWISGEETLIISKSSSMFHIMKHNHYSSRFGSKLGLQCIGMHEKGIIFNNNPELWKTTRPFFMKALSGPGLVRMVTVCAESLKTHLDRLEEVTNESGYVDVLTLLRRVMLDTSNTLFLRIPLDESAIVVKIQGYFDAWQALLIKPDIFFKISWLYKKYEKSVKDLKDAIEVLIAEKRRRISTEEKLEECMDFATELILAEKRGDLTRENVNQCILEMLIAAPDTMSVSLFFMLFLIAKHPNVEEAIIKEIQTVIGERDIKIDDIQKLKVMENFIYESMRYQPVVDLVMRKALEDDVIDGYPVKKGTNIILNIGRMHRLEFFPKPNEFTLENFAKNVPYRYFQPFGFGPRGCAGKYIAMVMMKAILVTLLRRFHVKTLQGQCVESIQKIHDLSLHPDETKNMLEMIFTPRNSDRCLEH

[6] = qHTS assay to identify aromatase inhibitors - cell viability counter screen (AID 743084);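 note: cells stimulated with testosterone during compound exposure; nearly all actives have a fitted effect of over 55% in size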
[7] = biological target: Aryl hydrocarbon receptor (Homo sapiens) (UniProt P35869); test: qHTS assay to identify small molecule that activate the aryl hydrocarbon receptor (AhR) signaling pathway (AID 743085);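 note: HG2L7.5c1 human HepG2 liver cells with stably integrated DRE-driven firefly reporter; nearly all actives have a fitted effect of over 15% in size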
Chain of Aryl hydrocarbon receptor (Homo sapiens) (P35869 whole entry, looked up): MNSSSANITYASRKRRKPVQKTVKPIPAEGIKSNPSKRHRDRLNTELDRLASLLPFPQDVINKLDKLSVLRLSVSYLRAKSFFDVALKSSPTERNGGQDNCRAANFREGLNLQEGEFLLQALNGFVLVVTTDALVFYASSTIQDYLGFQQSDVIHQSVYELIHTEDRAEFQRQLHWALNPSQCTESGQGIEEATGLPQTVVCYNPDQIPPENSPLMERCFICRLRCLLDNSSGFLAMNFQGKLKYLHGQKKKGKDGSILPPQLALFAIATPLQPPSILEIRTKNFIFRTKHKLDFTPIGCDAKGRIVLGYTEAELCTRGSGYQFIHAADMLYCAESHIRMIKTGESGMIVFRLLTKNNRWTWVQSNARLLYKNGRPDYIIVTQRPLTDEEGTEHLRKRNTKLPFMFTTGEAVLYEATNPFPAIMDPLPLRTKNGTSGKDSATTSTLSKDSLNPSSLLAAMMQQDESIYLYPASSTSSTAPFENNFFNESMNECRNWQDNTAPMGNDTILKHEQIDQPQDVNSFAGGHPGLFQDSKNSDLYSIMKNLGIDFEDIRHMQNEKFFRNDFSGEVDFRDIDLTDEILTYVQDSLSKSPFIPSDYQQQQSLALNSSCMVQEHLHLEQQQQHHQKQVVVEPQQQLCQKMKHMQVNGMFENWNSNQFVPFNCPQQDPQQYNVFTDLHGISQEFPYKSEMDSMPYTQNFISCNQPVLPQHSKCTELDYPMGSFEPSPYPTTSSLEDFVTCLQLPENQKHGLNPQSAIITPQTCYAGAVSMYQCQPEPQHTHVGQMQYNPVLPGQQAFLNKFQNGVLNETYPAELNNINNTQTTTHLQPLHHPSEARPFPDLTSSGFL
Method in brief: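 Stably transfected human liver carcinoma cells (HG2L7.5c1; 20 DRE-firefly luciferase) were incubated 5 h, dosed, and kept 24 h at 37C. Agonism was scored from increased luciferase luminescence.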

[8] = qHTS assay to identify small molecule that activate the aryl hydrocarbon receptor (AhR) signaling pathway - cell viability counter screen (AID 743086);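 note: HepG2 liver cells carrying the AhR DRE luciferase reporter; nearly all actives have a fitted effect of over 45% in size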
Method in brief: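 Cytotoxicity counter screen: CellTiter-Fluor signal (30 min, 37 C) in 4000 HepG2 cells/well carrying the DRE-luciferase reporter, following 24 h compound exposure at 37 C.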

[9] = qHTS assay for small molecule agonists of the antioxidant response element (ARE) signaling pathway - cell viability counter screen (AID 743203; calls by dose curve; note: nearly all actives have a fitted effect of over 55% in size)
Method in brief: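 Compounds in DMSO were pinned onto ARE-bla HepG2 cells plated 5 hrs earlier at 2,000 cells/well. Sixteen hours later at 37C/5% CO2, CellTiter-Glo was added and luminescence measured after 30 min at room temperature.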

[10] = qHTS assay for small molecule activators of the heat shock response signaling pathway (AID 743210; active = well fitted activation curve with a large enough effect in the signal ratio in the repeat runs, with a control signal flat, not every such curve was filed as active; inconclusive = weak or mixed curves; the % refers to the signal ratio;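 note: HeLa cells with beta-lactamase reporter driven by heat shock elements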)
Method in brief: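 HeLa HSE-bla cells, overnight plating; cpd in DMSO 5 h, 37 C; LiveBLAzer B/G FRET substrate 2.5 h RT; fluorescence intensity read.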

[11] = qHTS assay to identify small molecule antagonists of the peroxisome proliferator-activated receptor gamma (PPARg) signaling pathway - cell viability counter screen (AID 743194); settings: Potency: co-treated with 50 nM rosiglitazone unless noted; note: nearly all actives have a fitted effect of over 55% in size
Method in brief: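 Viability was measured as CellTiter-Glo luminescence in GeneBLAzer PPARg UAS-bla HEK293H cells. These cells had been exposed 17 h at 37 C to compounds together with rosiglitazone at 50 nM final, with the beta-lactamase readout taken in the same wells.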

[12] = qHTS assay for small molecule agonists of the antioxidant response element (ARE) signaling pathway (AID 743202; active = well fitted activation curve with a large enough effect in the signal ratio in the repeat runs, not every such curve was filed as active; inconclusive = weak or mixed curves, or effect the other way; inactive = no such curve, though single readings can be large or run the other way; the % refers to the signal ratio; note: potency is the fitted concentration of half-maximal effect)
Method in brief: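 Quantitative high-throughput format in HepG2 cells bearing an integrated ARE-beta-lactamase reporter. Compound exposure lasted 16 h at 37 C, and fluorescence was read 2 h after adding LiveBLAzer B/G substrate at room temperature.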

[13] = qHTS assay for small molecule activators of the heat shock response signaling pathway - cell viability counter screen (AID 743209); note: nearly all actives have a fitted effect of over 50% in size
Method in brief: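 Counter screen for cytotoxicity in HeLa HSE-bla reporter cells. Treatment was 5 h at 37 C; viability was detected by luminescent ATP assay (CellTiter-Glo) in the same wells as the beta-lactamase read.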

[14] = qHTS assay to identify small molecule antagonists of the estrogen receptor alpha (ER-alpha) signaling pathway using the BG1 cell line - cell viability counter screen (AID 743081);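 note: compound given together with 17beta-estradiol as the ER stimulus; nearly all actives have a fitted effect of over 45% in size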
[15] = biological target: Peroxisome proliferator-activated receptor gamma (Homo sapiens) (UniProt P37231); test: qHTS assay to identify small molecule agonists of the peroxisome proliferator-activated receptor gamma (PPARg) signaling pathway (AID 743094; active = well fitted activation curve with a large enough effect in the signal ratio in the repeat runs, not every such curve was filed as active; inconclusive = weak or mixed curves, or effect the other way; inactive = no such curve, though single readings can be large or run the other way; the % refers to the signal ratio)
Chain of Peroxisome proliferator-activated receptor gamma (Homo sapiens) (P37231 whole entry, looked up): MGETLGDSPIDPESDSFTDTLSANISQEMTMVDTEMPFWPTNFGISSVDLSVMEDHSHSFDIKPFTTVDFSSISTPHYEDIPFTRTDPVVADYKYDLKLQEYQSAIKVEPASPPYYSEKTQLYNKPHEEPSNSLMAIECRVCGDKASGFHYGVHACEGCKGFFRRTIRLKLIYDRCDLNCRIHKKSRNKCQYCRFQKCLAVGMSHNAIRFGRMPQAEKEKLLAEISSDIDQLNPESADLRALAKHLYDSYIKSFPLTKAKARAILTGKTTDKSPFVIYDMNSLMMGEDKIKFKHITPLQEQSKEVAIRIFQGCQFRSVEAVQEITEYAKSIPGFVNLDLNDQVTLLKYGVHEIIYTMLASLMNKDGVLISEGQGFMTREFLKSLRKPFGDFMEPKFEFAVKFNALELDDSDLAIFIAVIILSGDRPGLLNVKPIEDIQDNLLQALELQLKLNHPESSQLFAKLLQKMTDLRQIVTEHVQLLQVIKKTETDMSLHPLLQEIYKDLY
Method in brief: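 Following 5 h plating at 37C, PPARg-bla HEK293H cells receive compound or DMSO for 17 h; fluorescence intensity is recorded after LiveBLAzer B/G loading for 1 h at room temperature.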

[16] = biological target: Peroxisome proliferator-activated receptor gamma (Homo sapiens) (UniProt P37231); test: qHTS assay to identify small molecule antagonists of the peroxisome proliferator-activated receptor gamma (PPARg) signaling pathway (AID 743191; calls by dose curve; note: nearly all actives have a fitted effect of over 30% in size)
Method in brief: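 Beta-lactamase reporter under UAS control in HEK293H PPARg-bla cells; compound treatment 17 h at 37C. Read-out: fluorescence intensity after 1 h room-temperature incubation with LiveBLAzer B/G FRET substrate.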

[17] = biological target: Estrogen receptor (Homo sapiens) (UniProt P03372); test: qHTS assay to identify small molecule antagonists of the estrogen receptor alpha (ER-alpha) signaling pathway (AID 743069; active = well fitted curve in the direction sought with a large enough effect in the signal ratio in the repeat runs, not every such curve was filed as active; inconclusive = weak or mixed curves, or effect the other way; inactive = no such curve, though single readings can be large or run the other way; the % refers to the signal ratio)
Method in brief: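 ER-alpha-UAS-bla GripTite HEK293 line; 2% charcoal-stripped FBS overnight; plated, 4 hr 37C/5% CO2; cpd in DMSO + 17beta-estradiol, 18 hr 37C; LiveBLAzer B/G FRET substrate 2 hr RT; fluorescence intensity.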

[18] = qHTS assay to identify small molecule antagonists of the thyroid receptor (TR) signaling pathway (AID 743065)
Method in brief: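 Antagonism measured as loss of luciferase signal in GH3 cells stably carrying a TRE-luciferase reporter, co-treated with compound and T3 (1 nM final) for 23.5 h at 37 C. Viability was read in the same well by CellTiter-Fluor.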

Measured: Potency

CCO/N=C(\CC)C1=C(O)CC(c2c(C)cc(C)cc2C)CC1=O (stereo not given)
not listed: [11] | [12] | [13] | [14] | [15] | [16] | [17] | [18]
inactive: all other assays above

CC#C[C@]1(O)CC[C@H]2[C@@H]3C[C@H](C)C4=CC(=O)CC[C@]4(C)[C@H]3CC[C@@]21C
inactive: [11] | [9] | [13]
active: [12] 23.7 µM

Cc1c([N+](=O)[O-])cc2c(c1[N+](=O)[O-])C(C)(C)CC2(C)C
active: [3] 21.9 µM [inconclusive] | [5] 15.4 µM | Aromatase (Homo sapiens) 27.3 µM
not listed: [4] | [7] | [12] | [17] | [18]
inactive: all other assays above

CCC(C)Nc1c([N+](=O)[O-])cc(C(C)(C)C)cc1[N+](=O)[O-] (stereo not given)
active: [4] 61.1 µM
not listed: [1] | [10] | [12] | [15] | [18]
inactive: all other assays above

FC(F)C(F)(F)OCC(Cn1cncn1)c1ccc(Cl)cc1Cl (stereo not given)
active: [18] 60.8 µM | Aromatase (Homo sapiens) 7.65 µM
inactive: [14] | [11] | [9] | [13] | [10]

C#CCO
not listed: [1] | [15] | [18]
inactive: all other assays above

CCN(CC)CCc1c[nH]c2ccccc12
not listed: Aromatase (Homo sapiens) | [8] | [10] | [12] | [15] | [16] | [18]
inactive: all other assays above

Oc1ccc([C@H]2CNCc3c2ccc(O)c3O)cc1O
not listed: [2] | [7] | [12] | [15] | [16] | [18]
inactive: all other assays above

O=c1[nH]c2cc(Cl)ccc2n1C1CCNCC1
inactive: [16] | [11] | [9] | [13] | [10]

CCN(CC)C(=O)N[C@@H]1C=C2c3cccc4[nH]cc(c34)C[C@@H]2N(C)C1
not listed: [5] | Aromatase (Homo sapiens) | [7] | [11] | [18]
inactive: all other assays above

O=C(CCCCl)c1ccc(F)cc1
inactive: [16] | [11] | [12] | [9] | [13] | [10]

CN1C2CCC(C)(C)C1CC(OC(=O)C(O)(c1cccs1)c1cccs1)C2 (stereo not given)
inactive: [11] | [12] | [9] | [10]
